Results as given in ChEMBL document CHEMBL1961873, “Compounds: GSK PKIS; Assays: Nanosyn kinase panel” (2012).

Experiments:
[1] = target: T1, Tyrosine-protein kinase receptor TYRO3 (Homo sapiens) (UniProt Q06418); details: at 1 µM
T1 sequence (whole entry): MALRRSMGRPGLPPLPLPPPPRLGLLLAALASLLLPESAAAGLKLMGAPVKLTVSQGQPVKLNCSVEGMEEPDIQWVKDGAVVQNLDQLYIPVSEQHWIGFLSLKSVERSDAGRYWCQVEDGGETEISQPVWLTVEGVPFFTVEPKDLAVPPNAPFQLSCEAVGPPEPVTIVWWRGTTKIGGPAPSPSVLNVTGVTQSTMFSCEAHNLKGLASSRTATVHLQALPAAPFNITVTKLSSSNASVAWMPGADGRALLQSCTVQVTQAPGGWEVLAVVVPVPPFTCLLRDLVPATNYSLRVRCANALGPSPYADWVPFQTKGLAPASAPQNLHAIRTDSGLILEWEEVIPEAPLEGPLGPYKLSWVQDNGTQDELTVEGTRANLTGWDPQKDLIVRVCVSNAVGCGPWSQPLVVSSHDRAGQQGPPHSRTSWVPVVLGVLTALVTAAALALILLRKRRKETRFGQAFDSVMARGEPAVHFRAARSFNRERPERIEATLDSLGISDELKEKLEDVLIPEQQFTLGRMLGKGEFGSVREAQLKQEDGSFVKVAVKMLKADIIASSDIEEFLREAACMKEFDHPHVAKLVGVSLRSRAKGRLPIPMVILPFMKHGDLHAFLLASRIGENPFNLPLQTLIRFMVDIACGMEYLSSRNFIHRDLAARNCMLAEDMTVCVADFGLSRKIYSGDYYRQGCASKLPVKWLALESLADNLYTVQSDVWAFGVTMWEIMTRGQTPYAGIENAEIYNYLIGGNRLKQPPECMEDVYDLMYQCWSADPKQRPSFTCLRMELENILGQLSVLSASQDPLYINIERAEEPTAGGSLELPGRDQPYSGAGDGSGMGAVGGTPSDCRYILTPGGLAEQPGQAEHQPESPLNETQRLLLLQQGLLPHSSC

[2] = target: Tyrosine-protein kinase Yes (Homo sapiens) (UniProt P07947); details: at 0.1 µM
Chain of Tyrosine-protein kinase Yes (Homo sapiens) (P07947 2-543 limits assumed): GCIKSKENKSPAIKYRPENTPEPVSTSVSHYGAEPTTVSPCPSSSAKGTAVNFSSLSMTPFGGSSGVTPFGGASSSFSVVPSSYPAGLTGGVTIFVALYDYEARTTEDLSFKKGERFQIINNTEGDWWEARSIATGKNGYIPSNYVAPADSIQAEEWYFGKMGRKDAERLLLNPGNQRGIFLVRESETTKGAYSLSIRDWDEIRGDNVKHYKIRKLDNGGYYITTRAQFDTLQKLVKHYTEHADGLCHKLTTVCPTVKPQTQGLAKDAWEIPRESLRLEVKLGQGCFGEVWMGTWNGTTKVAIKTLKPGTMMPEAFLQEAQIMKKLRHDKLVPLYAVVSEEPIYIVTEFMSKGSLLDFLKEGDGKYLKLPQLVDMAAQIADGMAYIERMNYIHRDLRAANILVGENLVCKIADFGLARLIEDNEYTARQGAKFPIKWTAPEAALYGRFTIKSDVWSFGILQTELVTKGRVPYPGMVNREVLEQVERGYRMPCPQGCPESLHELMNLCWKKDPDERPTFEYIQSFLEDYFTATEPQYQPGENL

[3] = target: Tyrosine-protein kinase Yes (Homo sapiens) (UniProt P07947); details: at 1 µM
[4] = target: T2, Tyrosine-protein kinase ZAP-70 (Homo sapiens) (UniProt P43403); details: at 0.1 µM
T2 sequence (whole entry): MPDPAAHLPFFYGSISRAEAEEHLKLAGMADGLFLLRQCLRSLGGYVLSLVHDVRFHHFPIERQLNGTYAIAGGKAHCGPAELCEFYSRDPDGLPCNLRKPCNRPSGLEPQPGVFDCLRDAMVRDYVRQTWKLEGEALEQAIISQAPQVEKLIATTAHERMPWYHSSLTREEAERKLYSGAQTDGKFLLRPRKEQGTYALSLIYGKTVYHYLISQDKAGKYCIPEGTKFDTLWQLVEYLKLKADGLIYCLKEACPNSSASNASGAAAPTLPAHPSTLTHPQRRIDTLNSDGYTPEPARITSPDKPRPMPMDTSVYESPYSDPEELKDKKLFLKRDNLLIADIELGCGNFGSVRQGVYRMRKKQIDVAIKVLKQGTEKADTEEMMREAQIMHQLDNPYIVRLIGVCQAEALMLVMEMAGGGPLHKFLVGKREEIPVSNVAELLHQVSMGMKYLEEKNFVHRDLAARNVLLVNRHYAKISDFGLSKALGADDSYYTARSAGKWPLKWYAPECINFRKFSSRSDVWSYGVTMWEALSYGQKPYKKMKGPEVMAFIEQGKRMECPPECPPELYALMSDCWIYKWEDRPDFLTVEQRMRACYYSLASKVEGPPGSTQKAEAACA

[5] = target: T2, Tyrosine-protein kinase ZAP-70 (Homo sapiens); details: at 1 µM
[6] = target: Serine/threonine-protein kinase B-raf (Homo sapiens) (UniProt P15056); details: at 0.1 µM
Chain of Serine/threonine-protein kinase B-raf (Homo sapiens) (P15056 whole entry): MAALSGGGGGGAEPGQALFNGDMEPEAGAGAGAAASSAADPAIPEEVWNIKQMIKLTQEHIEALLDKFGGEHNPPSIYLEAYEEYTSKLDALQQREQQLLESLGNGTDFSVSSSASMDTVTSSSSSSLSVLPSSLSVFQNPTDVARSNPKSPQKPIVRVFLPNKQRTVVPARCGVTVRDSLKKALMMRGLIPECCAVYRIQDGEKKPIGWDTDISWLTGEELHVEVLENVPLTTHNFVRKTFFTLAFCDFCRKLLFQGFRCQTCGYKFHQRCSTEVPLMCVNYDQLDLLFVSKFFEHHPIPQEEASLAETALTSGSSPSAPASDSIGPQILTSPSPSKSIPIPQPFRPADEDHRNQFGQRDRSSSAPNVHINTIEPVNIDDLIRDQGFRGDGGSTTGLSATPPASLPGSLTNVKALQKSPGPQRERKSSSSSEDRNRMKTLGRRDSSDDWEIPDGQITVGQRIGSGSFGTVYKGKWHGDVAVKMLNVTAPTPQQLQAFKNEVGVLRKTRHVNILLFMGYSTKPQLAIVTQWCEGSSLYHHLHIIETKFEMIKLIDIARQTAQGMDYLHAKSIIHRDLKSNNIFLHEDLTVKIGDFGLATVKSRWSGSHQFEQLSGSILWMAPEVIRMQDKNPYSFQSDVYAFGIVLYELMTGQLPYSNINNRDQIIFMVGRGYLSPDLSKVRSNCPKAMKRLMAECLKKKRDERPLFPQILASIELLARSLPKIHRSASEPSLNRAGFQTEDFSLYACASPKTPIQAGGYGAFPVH

[7] = target: Serine/threonine-protein kinase B-raf (Homo sapiens) (UniProt P15056); details: at 1 µM
[8] = tested on: Serine/threonine-protein kinase B-raf (Homo sapiens), P15056 [V600E]; details: at 0.1 µM
Chain of Serine/threonine-protein kinase B-raf (Homo sapiens), P15056 [V600E] (P15056 whole entry V600E): as the sequence (P15056 whole entry) above, with V600E counted along it

[9] = tested on: Serine/threonine-protein kinase B-raf (Homo sapiens), P15056 [V600E]; details: at 1 µM
[10] = target: RAF proto-oncogene serine/threonine-protein kinase (Homo sapiens) (UniProt P04049); details: at 0.1 µM
Chain of RAF proto-oncogene serine/threonine-protein kinase (Homo sapiens) (P04049 whole entry): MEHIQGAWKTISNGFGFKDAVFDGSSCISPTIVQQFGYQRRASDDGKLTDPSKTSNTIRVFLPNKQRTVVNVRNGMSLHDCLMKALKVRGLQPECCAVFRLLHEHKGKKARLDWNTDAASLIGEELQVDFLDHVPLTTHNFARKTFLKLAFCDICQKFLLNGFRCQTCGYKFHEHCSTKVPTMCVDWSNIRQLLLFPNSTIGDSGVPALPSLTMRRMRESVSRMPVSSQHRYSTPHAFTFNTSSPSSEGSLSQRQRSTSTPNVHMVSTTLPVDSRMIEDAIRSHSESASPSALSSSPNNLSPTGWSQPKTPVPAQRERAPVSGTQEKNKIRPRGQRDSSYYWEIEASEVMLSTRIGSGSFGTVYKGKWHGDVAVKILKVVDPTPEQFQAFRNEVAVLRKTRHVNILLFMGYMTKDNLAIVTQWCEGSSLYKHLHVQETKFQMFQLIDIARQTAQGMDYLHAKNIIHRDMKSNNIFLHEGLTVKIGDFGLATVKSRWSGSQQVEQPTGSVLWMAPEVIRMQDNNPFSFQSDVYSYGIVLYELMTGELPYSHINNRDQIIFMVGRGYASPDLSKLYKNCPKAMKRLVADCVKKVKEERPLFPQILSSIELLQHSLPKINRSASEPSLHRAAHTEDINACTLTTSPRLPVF

[11] = target: RAF proto-oncogene serine/threonine-protein kinase (Homo sapiens) (UniProt P04049); details: at 1 µM
[12] = target: T3, Interleukin-1 receptor-associated kinase 4 (Homo sapiens) (UniProt Q9NWZ3); details: at 0.1 µM
T3 sequence (whole entry): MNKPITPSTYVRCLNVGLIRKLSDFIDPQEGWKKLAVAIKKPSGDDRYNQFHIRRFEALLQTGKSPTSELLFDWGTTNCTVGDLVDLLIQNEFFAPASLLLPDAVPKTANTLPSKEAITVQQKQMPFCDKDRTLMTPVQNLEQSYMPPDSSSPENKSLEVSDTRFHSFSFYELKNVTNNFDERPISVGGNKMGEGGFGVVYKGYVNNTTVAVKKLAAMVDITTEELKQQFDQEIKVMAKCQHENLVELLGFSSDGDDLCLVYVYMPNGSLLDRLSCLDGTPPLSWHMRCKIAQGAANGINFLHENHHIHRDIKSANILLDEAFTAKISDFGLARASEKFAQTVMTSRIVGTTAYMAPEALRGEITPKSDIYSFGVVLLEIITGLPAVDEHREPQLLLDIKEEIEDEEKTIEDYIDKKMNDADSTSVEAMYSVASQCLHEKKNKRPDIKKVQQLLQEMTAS

[13] = target: T3, Interleukin-1 receptor-associated kinase 4 (Homo sapiens); details: at 1 µM
[14] = target: Leucine-rich repeat serine/threonine-protein kinase 2 (Homo sapiens) (UniProt Q5S007); details: at 0.1 µM
Chain of Leucine-rich repeat serine/threonine-protein kinase 2 (Homo sapiens) (Q5S007 whole entry): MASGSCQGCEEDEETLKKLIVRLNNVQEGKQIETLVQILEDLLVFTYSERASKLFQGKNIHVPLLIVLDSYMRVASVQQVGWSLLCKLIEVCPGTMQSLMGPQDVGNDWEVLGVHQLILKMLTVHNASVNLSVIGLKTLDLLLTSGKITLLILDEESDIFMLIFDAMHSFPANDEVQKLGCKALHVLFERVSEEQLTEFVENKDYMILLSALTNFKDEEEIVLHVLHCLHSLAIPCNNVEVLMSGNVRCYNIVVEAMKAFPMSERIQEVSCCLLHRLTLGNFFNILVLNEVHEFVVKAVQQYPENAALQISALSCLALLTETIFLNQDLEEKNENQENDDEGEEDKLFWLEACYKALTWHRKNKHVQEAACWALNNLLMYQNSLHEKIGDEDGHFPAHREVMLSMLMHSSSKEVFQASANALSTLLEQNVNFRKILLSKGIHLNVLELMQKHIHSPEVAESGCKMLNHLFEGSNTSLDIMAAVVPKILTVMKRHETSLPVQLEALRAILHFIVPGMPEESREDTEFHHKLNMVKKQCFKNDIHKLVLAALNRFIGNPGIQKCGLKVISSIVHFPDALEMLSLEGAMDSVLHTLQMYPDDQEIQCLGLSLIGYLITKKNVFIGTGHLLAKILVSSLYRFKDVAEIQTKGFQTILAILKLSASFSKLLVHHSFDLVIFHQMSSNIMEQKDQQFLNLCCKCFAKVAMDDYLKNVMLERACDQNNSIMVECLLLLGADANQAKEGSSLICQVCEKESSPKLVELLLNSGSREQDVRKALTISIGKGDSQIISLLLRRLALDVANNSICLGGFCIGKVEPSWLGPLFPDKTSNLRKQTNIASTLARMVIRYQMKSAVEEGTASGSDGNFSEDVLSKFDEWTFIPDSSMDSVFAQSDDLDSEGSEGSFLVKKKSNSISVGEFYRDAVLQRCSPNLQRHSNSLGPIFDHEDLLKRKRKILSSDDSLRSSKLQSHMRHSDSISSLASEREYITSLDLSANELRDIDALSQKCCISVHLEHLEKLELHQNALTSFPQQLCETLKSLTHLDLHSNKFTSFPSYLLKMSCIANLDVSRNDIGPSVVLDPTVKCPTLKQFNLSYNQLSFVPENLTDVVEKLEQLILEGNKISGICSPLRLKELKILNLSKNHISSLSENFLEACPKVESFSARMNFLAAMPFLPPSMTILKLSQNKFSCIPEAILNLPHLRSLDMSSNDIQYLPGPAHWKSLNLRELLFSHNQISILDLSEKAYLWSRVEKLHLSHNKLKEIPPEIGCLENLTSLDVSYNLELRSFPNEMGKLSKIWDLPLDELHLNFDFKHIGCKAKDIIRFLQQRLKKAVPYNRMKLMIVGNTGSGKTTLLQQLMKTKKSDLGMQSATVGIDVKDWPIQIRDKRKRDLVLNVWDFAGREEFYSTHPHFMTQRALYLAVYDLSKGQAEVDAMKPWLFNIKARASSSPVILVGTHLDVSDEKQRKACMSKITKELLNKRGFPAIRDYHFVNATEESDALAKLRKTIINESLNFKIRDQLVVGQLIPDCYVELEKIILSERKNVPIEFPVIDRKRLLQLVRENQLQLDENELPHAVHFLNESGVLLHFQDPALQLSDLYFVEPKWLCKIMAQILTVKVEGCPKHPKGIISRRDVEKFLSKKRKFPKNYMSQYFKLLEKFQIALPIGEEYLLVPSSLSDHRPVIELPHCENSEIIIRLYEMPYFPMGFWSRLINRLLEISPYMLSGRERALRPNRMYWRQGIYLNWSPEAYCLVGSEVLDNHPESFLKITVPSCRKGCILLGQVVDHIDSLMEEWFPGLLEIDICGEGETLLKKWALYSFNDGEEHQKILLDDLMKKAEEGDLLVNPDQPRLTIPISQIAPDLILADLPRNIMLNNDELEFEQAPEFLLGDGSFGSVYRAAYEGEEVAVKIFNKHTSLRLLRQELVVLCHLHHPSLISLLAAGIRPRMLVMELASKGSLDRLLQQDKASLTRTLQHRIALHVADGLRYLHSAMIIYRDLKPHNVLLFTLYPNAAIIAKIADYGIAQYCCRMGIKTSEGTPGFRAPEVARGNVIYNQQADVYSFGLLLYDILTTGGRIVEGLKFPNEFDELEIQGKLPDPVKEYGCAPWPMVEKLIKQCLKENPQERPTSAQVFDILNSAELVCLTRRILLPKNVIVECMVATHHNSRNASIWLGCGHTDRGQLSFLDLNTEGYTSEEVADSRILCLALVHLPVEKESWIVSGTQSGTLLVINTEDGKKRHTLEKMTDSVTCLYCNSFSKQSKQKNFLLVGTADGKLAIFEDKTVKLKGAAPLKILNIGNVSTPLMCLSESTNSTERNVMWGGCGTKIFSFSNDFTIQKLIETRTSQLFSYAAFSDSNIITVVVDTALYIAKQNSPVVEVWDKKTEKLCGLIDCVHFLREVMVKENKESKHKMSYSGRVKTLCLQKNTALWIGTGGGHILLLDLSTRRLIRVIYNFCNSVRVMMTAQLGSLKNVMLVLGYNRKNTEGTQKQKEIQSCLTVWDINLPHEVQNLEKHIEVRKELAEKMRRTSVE

[15] = target: Leucine-rich repeat serine/threonine-protein kinase 2 (Homo sapiens) (UniProt Q5S007); details: at 1 µM
[16] = tested on: Leucine-rich repeat serine/threonine-protein kinase 2 (Homo sapiens), Q5S007 [G2019S]; details: at 0.1 µM
Chain of Leucine-rich repeat serine/threonine-protein kinase 2 (Homo sapiens), Q5S007 [G2019S] (Q5S007 whole entry G2019S): as the sequence (Q5S007 whole entry) above, with G2019S counted along it

[17] = tested on: Leucine-rich repeat serine/threonine-protein kinase 2 (Homo sapiens), Q5S007 [G2019S]; details: at 1 µM

Compound	inhibition [1]	inhibition [2]	inhibition [3]	inhibition [4]	inhibition [5]	inhibition [6]	inhibition [7]	inhibition [8]	inhibition [9]	inhibition [10]	inhibition [11]	inhibition [12]	inhibition [13]	inhibition [14]	inhibition [15]	inhibition [16]	inhibition [17]
Cc1ccc(NC(=O)c2ccoc2)cc1-c1ccc(C(=O)NCC2CC2)cc1	3.21%	3.34%	1.5%	-0.49%	1.63%	3.14%	2.28%	2.97%	1.81%	0.61%	-0.41%	1.67%	2%	1.24%	4.06%	2.32%	2.75%
COc1cc2ncn(-c3cc(OCc4ccccc4C(F)(F)F)c(C(C)=O)s3)c2cc1OC	2.25%	2.59%	6.19%	-0.08%	-3.94%	5.13%	5.83%	4.21%	4.4%	-0.73%	-1.56%	0.98%	1.4%	3.23%	6.15%	3.58%	6.68%
COc1cc(Nc2ncc3c(C)nc(-c4cccc(C(F)(F)F)c4)n3n2)cc(OC)c1OC	10.6%	11.6%	42.7%	1.78%	2.75%	5.44%	14.8%	5.48%	13.2%	3.02%	-2.3%	-2.83%	1.37%	8.04%	17.4%	11.1%	39.6%
NC(=O)c1cc(-c2ccc(F)cc2)cc(-c2ccncc2)c1N	3.84%	3.3%	8.03%	3.36%	4.08%	6.39%	7.79%	7.49%	7.36%	0.54%	8.69%	2.99%	1.61%	0.64%	0.67%	0.41%	0.77%
O=C1NC(=O)C(c2cccc(Cl)c2)=C1Nc1ccc(Cl)c(C(=O)O)c1	2.5%	4.03%	6%	4.89%	2.76%	5.48%	2.76%	6.61%	4.77%	2.73%	17.7%	3.69%	1.5%	2.15%	4.76%	3.36%	7.81%
O=C1Nc2ccc(I)cc2C1=Cc1cc(Br)c(O)c(Br)c1	3.68%	2.36%	4.8%	3.85%	5.52%	6.02%	15%	4.33%		8.31%	11.3%	1.47%	2.1%	19.2%	71.9%	37.4%	78%
COc1ccc(-c2ccc3c(NC(=O)C4CC4)n[nH]c3n2)cc1	21.7%	2.13%	8.75%	0.8%	-3.24%	3.14%	2%	3.73%	1.97%	-1.88%		2.75%	0.45%	1.6%	5.11%	2.17%	3.39%
O=C1Nc2ccccc2/C1=C/Nc1ccc(-n2cncn2)cc1	10.2%	3.29%	15.7%	4.53%	7.33%	6.1%	6.87%	7.05%	6.86%	15.1%	5.44%	2.2%	2.52%	4.2%	9.2%	6.6%	23.9%
COc1ccc(C2=C(N3CCc4ccccc43)C(=O)NC2=O)cc1	3.41%	4.87%	5.12%	3.72%	-0.45%	5.73%	7.39%	6.3%	4.71%	-3.24%	-3.87%	5.89%	2.48%	3.04%	10.9%	4.7%	13.9%
NS(=O)(=O)c1ccc(N/N=C2\C(=O)Nc3ccc(C(=O)NCCCn4ccnc4)cc32)cc1	9.93%	5.35%	24.1%	0.31%	8.11%	10.7%	38.4%	11.3%	38.9%	5.92%	17.5%	3.89%	1.67%	7.05%	18.7%	11.1%	38.8%
CCC(=O)Nc1ccc(C)c(-c2ccc(C(=O)NCC3CC3)cc2)c1	2.68%	3.12%	4.01%	-4.93%	1.46%	4.61%	4.76%	3.97%	4.63%	2.89%	-0.29%	1.62%	2.19%	-0.86%	1.68%	0.68%	2.28%
O=C(Nc1ccc(Oc2ccc3[nH]c(NC(=O)c4ccccc4)nc3c2)cc1)Nc1cc(C(F)(F)F)ccc1F	16.8%	1.01%	7.23%	-1.74%	1.65%	4.48%	33.4%	5.24%	42.7%	-3.16%	17.9%	-1.64%	2.09%	13%	18.4%	6.22%	36.1%
CN(C)CCCNc1nccc(-c2c(-c3ccc(F)cc3)nn3cc(C(F)(F)F)ccc23)n1	1.35%	0.79%	-0.45%	-2.33%	-4.78%	2.11%	2.24%	2.52%	2.19%	3.17%	0.11%	-2.77%	1.66%	-2%	1.95%	-0.33%	2.73%
COc1ccc2cc(-c3c(-c4ccncc4)nc(-c4ccc(S(C)(=O)=O)cc4C)n3C)ccc2c1	5.53%	3.64%	20.9%	-0.34%	0.82%	6.36%	6.36%	6.6%	5.85%	5.5%	2.24%	3.69%	2.09%	1.75%	6.91%	2.55%	10.2%
CNC(=O)c1cncc(/C=C/c2c(C)cccc2C)c1	2.18%	6.81%	33%	-2.13%	-4.22%	0.8%	5.69%	-0.11%	2.82%	-5.49%	-0.25%	-1.78%	0.42%	-5.56%	-1.97%	-3.85%	-1.34%
